Measurements from PubChem BioAssay (NCI).
Several values for one entry are separate records, joined by “and”; a condition that tells them apart may be missing. Equal values may be shown once. About 83,000 compounds went through this panel and 20% of them were active in at least one assay; those are over-represented in the sample as a whole.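 Values shown are percent growth following 48 h exposure of cells in 96-well plates to a single concentration of compound; below 10 was considered active.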 Activity calls are given as the source filed them.

Experiments:
Experiment in all cases: NCI-60 one-dose screen, 48 h (100 = growth as untreated, 0 = no growth, -100 = all killed)
[1] = test system: T-47D breast
[2] = test system: BT-549 breast
[3] = test system: MDA-MB-435 melanoma
[4] = test system: SW-620 colon
[5] = test system: MCF7 breast
[6] = test system: HCT-116 colon
[7] = test system: HCC-2998 colon
[8] = test system: KM12 colon

Measured: growth

CC1SC(=S)N(c2ccc(Cl)cc2)C1=O (configuration not stated)
inactive: [1]; 10 µM unless noted 73.9% and 62.8% | [2]; 10 µM unless noted 106% and 86.2% | [3]; 10 µM unless noted 106% and 99.8% | [4]; 10 µM unless noted 109% and 113% | [5]; 10 µM 96.9% and 79.9% | [6]; 10 µM unless noted 100% and 93.4% | [7]; 10 µM unless noted 90.7% | [8]; 10 µM unless noted 94.6% and 108%

C1=C(c2ccccc2)C(c2ccc(OCCN3CCCCC3)cc2)Oc2ccccc21 (configuration not stated)
active: [5]; 10 µM 6.42%
inactive: [1]; 10 µM unless noted 26.1% | [2]; 10 µM unless noted 72.9% | [3]; 10 µM unless noted 18.7% | [4]; 10 µM unless noted 16.2% | [6]; 10 µM unless noted 46.6% | [7]; 10 µM unless noted 34.1% | [8]; 10 µM unless noted 46.4%

O=[N+]([O-])c1ccc(N=Nc2ccc(O)cc2O)cc1
inactive: [1]; 10 µM unless noted 27.4% | [2]; 10 µM unless noted 64.5% | [3]; 10 µM unless noted 10.1% | [4]; 10 µM unless noted 47.8% | [5]; 10 µM 26% | [6]; 10 µM unless noted 17.5% | [7]; 10 µM unless noted 31.6% | [8]; 10 µM unless noted 64.3%

COC(=O)c1nc(=S)[nH]c(C(=O)OC)c1C(=O)c1ccccn1
inactive: [1]; 10 µM unless noted 51.5% | [2]; 10 µM unless noted 50.3% | [3]; 10 µM unless noted 33.3% | [4]; 10 µM unless noted 43.3% | [5]; 10 µM 14.6% | [6]; 10 µM unless noted 17.9% | [7]; 10 µM unless noted 45.3% | [8]; 10 µM unless noted 24.6%

CCC(CC)COC(=O)c1ccc(O)c(O)c1
inactive: [1]; 10 µM unless noted 43.6% | [2]; 10 µM unless noted 50% | [3]; 10 µM unless noted 69.8% | [4]; 10 µM unless noted 80.5% | [5]; 10 µM 97.5% | [6]; 10 µM unless noted 72.6% | [7]; 10 µM unless noted 84.4% | [8]; 10 µM unless noted 61.3%

Cn1c2ccccc2c2nnc(N/N=C/c3ccccn3)nc21
active: [2]; 10 µM unless noted -24.2%
inactive: [1]; 10 µM unless noted 19.2% | [3]; 10 µM unless noted 19.1% | [4]; 10 µM unless noted 31.3% | [5]; 10 µM 13.3% | [6]; 10 µM unless noted 14.4% | [7]; 10 µM unless noted 34.5% | [8]; 10 µM unless noted 23%

O=C(Nc1cccc(Br)c1)Oc1cccc2cccnc12
active: [1]; 100 µM 2.98% | [5]; 100 µM -37.7% | [6]; 100 µM 1.93%
inactive: [1]; 10 µM 92% | [2]; 10 µM 90.5% | [2]; 100 µM 12.7% | [3]; 10 µM 98.2% | [3]; 100 µM 43.1% | [4]; 10 µM 106% | [4]; 100 µM 25% | [5]; 10 µM 92.9% | [6]; 10 µM 92.7% | [7]; 10 µM 98.2% | [7]; 100 µM 59.9% | [8]; 10 µM 110% | [8]; 100 µM 40.1%

Cc1ccc(C(=Nc2ccccc2)N=P(c2ccccc2)(c2ccccc2)c2ccccc2)cc1
active: [1]; 10 µM unless noted -33.4% | [2]; 10 µM unless noted -26.9% | [3]; 10 µM unless noted -76.4% | [4]; 10 µM unless noted -40.7% | [5]; 10 µM -39.7% | [6]; 10 µM unless noted -37.8% | [7]; 10 µM unless noted -71.6% | [8]; 10 µM unless noted -70.9%

O=C1c2ccccc2C(=O)N1c1ccccc1
inactive: [1]; 10 µM unless noted 95.7% | [2]; 10 µM unless noted 107% | [3]; 10 µM unless noted 98.7% | [4]; 10 µM unless noted 109% | [5]; 10 µM 96.6% | [6]; 10 µM unless noted 105% | [7]; 10 µM unless noted 102% | [8]; 10 µM unless noted 107%

CCCCCCC(C)c1ccccc1O (configuration not stated) (tested in a mixture with another compound)
inactive: [1]; 10 µM unless noted 94.8% | [2]; 10 µM unless noted 108% | [3]; 10 µM unless noted 98.7% | [4]; 10 µM unless noted 103% | [5]; 10 µM 116% | [6]; 10 µM unless noted 111% | [7]; 10 µM unless noted 103% | [8]; 10 µM unless noted 107%

c1ccc2c(c1)Nc1cc3ccccc3cc1N2
inactive: [1]; 10 µM unless noted 24.9% | [2]; 10 µM unless noted 33% | [4]; 10 µM unless noted 18.8% | [6]; 10 µM unless noted 26.4% | [7]; 10 µM unless noted 36.8% | [8]; 10 µM unless noted 44.2%
active: [3]; 10 µM unless noted -16.7% | [5]; 10 µM 2.88%

CN(C)C(=O)c1ccc(SC(=S)NCc2ccccc2)cc1
active: [2]; 100 µM -79.3% | [3]; 100 µM 4.45% | [4]; 100 µM -35.8% | [5]; 100 µM -7.59% | [6]; 100 µM -26.2% | [7]; 100 µM -78.3%
inactive: [1]; 10 µM 90% | [1]; 100 µM 13.4% | [2]; 10 µM 114% | [3]; 10 µM 97.4% | [4]; 10 µM 98.9% | [5]; 10 µM 67.3% | [6]; 10 µM 100% | [7]; 10 µM 104% | [8]; 10 µM 102% | [8]; 100 µM 25.5%
